Measured values as given in PubChem BioAssay AID652013 (National Center for Advancing Translational Sciences (NCATS), 2013).
Several values for one entry are separate records, joined by “and”; a condition that tells them apart may be missing. Equal values may be shown once. Activity calls are given as the source filed them.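 Rule for the calls: active = relative NQO1 transcription at 1 µM of 250% or more; inconclusive = relative NQO1 transcription between 200% and 250%; inactive = relative NQO1 transcription under 200%.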

Test: qHTS of Nrf2 Activators: Hit Validation in NQO-1 Induction Assay
Conditions: Hepa1c1c7 cells, NQO1 mRNA qPCR, 24 h; at 1 µM; stronger effect = higher value
Description: Many diseases have some form of oxidative stress injury and ties to inflammation, causing a host of problems for the patient. The antioxidant response element (ARE) plays an important role in alleviating the harmful effects of oxidative stress. The antioxidant response element (ARE) is a transcriptional regulatory element involved in the activation of genes coding for a number of antioxidant proteins and detoxifying enzymes. These enzymes work in concert to protect tissues from oxidative insults and chemical toxicities in human hepatocytes and immune cells. The protective effects of ARE activation are primarily triggered through Nrf2 (NF-E2-related factor) binding to and activating AREs. It is known that Nrf2 controls the production of over 250 antioxidant and detoxification proteins (Hu et al., 2006), thereby protecting tissues by increasing cellular antioxidant content and suppressing inflammatory signaling pathways. The transcription factor Nrf2 is a central link between oxidative chemicals, such as phenolic antioxidants and electrophilic compounds, and the activation of ARE. Nrf2 levels are constitutively low as a consequence of its interaction with Keap1, which targets its degradation (Zipper and Mulcahy, 2002). Electrophiles react with key cysteine residues in Keap1, releasing Nrf2 and allowing its translocation to the nucleus. Once within the nucleus, Nrf2 complexes with coactivators such as p300, and binds to the AREs to induce gene transcription of cytoprotective enzymes, resulting in the prevention of toxicity. Activation of Nrf2 protects tissues by increasing cellular antioxidant content and suppressing inflammatory signaling pathways. Identifying novel and potent Nrf2 activators by using the AREc32 cell line to detect ARE activation by small molecules will lead to the identification and development of probes to study protective pathways in multiple tissues. These specific probes are essential to study the ARE pathway, and eventually to determine whether this pathway does activate genes that could protect against a host of diseases, including cardiovascular diseases, obesity, diabetes, Alzheimer's, and Parkinson's disease. This project's aim is to identify novel and potent Nrf2 activators by using the AREc32 cell line to detect ARE activation by small molecules, which will lead to the identification and development of probes to study the ARE pathway. Compounds that were identified in the primary screen were tested in this secondary assay to assess whether a hit also activates Nrf2 transcription of the target gene NQO-1. NIH Chemical Genomics Center [NCGC] NIH Molecular Libraries Probe Centers Network [MLPCN] MLPCN Grant: DK081461 Assay Submitter (PI): Curtis Klaassen, University of Kansas Medical Center
Hepac1c7 cells were seeded into 24-well plates at a density of 30,000 cells/well in 1 mL complete media per well and cultured overnight to allow attachment. Cells were treated the next day with compounds (1 uM)or positive control for 24 h. Total RNA samples were then isolated by using RNAzol B reagent (Tel-Test, Inc., Friendswood, TX) according to the manufacturer's protocol. Total RNAs were reverse-transcribed into cDNA by High Capacity cDNA Archive Kits (Applied Biosystems, Foster City, CA) and the resulting cDNA was used for real-time PCR analysis using SYBR(R) Green PCR Master Mix in a 7900HT Fast Real-Time PCR System.

Row | SMILES | relative NQO1 transcription
1 | COc1ccccc1NC(=O)c1cc(Cl)nc2ccccc12 | 79% (inactive)
2 | CS(=O)(=O)c1nc(S(=O)(=O)c2ccc(Cl)cc2)c(N2CCOCC2)s1 | 129% (inactive)
3 | COC(=O)c1c(NC(=O)c2ccccc2)sc(C(N)=O)c1C | 60% (inactive)
4 | COc1ccc(NC(=O)c2cc(-c3ccco3)on2)c(OC)c1 | 75% (inactive)
5 | Clc1ccc2c(NCc3ccccn3)ncnc2c1 | 83% (inactive)
6 | O=C(Nc1cccc2ncccc12)c1ccc(Cl)cc1 | 136% (inactive)
7 | O=C(Nc1ncnc2sc3c(c12)CCCCC3)c1ccco1 | 163% (inactive) and 137% (inactive)
8 | O=C(Nc1ncnc2sc3c(c12)CCC3)c1ccco1 | 175% (inactive)
9 | Cc1nc(NCc2ccco2)nc2c1C(=O)CC(C)C2 (stereo not given) | 175% (inactive)
10 | COc1ccc(NC(=O)c2cc(-c3cccs3)on2)c(OC)c1 | 129% (inactive)
